The list is not random: actives were taken first. Their share in the collection is about 3.2%.
bovine MsrA act = bovine MsrA enzyme activators, primary screen, biochemical, absorbance, HTS; purified bovine MsrA, absorbance read-out; Methionine sulfoxide reductase A (Bos taurus); AID 602163, 2012; hit rate 0.3% among 360,000; activation, % at 10.6 µM; in the data active means activation above about 7.5%;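 further: 0% = vehicle and 100% = reference activator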
MsrA inh = bovine MsrA enzyme inhibitors, primary screen, biochemical, absorbance, HTS; Methionine sulfoxide reductase A (Bos taurus); inhibition, % at 15.5 µM; hit rate 0.75% among 360,000; purified bovine MsrA, absorbance read-out; in the data active means inhibition above about 4.5%;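 further: 0% = vehicle wells with enzyme and 100% = reference inhibitor wells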
rCAG RNA binder = binders of r(CAG) RNA repeats, primary screen, biochemical, fluorescence | r(CAG) RNA repeat, TO-PRO-1 dye displacement fluorescence | hit rate 1.3% among 370,000 | AID 651821, 2012 | inhibition, % at 3 µM;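 active means inhibition above the plate cutoff, the mean of all test compounds on that plate plus 3 SD, cut at about 35% in these data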;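 further: 0% = DMSO alone and 100% = 100 µM mitoxantrone as full dye displacement; higher means more dye released from RNA so lower well fluorescence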
PG9 binder = binders of HIV-1 gp120 antibody PG9, primary screen, biochemical, TR-FRET. HIV-1 gp120 / PG9 antibody interaction. TR-FRET gp120-PG9 antibody binding. inhibition, % at 6.7 µM. hit rate 0.43% among 360,000. AID 624416, 2012; in the data active means inhibition above about 8.5%
sPLA2-III inh = human group III sPLA2 inhibitors, primary screen, biochemical, QFRET, BODIPY PC-A2 liposome substrate; hit rate 0.56% among 370,000; Group 3 secretory phospholipase A2 (Homo sapiens), Q9NZ20; QFRET BODIPY PC-A2 liposome hydrolysis, fluorescence; inhibition, % at 12.2 µM;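 active means inhibition above mean plus 3 SD of compounds lying within the high and low control bounds, cut at about 19% in these data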;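 further: 0% = median of test compound wells and 100% = no enzyme DMSO wells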
Target sequence (Q9NZ20 whole entry, looked up): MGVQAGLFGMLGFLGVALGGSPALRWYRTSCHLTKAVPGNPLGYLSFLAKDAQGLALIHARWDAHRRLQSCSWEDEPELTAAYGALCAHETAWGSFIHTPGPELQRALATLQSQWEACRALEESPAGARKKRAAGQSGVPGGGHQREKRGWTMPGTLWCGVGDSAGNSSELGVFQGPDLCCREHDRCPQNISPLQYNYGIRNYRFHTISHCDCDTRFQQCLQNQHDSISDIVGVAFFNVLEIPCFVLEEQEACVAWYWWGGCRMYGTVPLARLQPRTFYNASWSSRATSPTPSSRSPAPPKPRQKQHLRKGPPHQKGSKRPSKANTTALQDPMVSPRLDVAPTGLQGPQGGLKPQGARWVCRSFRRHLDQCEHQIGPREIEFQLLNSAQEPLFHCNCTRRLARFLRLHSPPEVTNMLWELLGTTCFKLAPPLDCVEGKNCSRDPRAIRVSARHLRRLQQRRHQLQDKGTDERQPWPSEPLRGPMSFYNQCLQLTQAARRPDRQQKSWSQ
rCAG bind conf = small molecules binding CAG repeat RNA – biochemical, fluorescence, confirmation; shares compounds with rCAG RNA binder; r(CAG) RNA repeat, TO-PRO-1 dye displacement fluorescence; inhibition, % at 3 µM; hit rate 70% among 4,300; AID 652065, 2013;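 active means inhibition above a per-plate cutoff, the mean inhibition of sample wells plus 3 SD, cut at about 35% in these data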;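 further: loss of TO-PRO-1 fluorescence as compound displaces dye from 1x1 AA loop RNA; 0% = DMSO only wells and 100% = 100 µM mitoxantrone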
DNA CAG counter = displacement of TO-PRO-1 from CAG DNA duplex, counter-screen for rCAG RNA repeat binder project, biochemical, fluorescence, TO-PRO-1 dye, d(CAG) DNA oligo | hit rate 94% among 4,300 | d(CAG) DNA oligo TO-PRO-1 dye displacement | inhibition, % at 3 µM | shares compounds with rCAG RNA binder;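 active means inhibition above its plate's cutoff, the mean test-well inhibition plus 3 SD, cut at about 4.8% in these data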;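 further: 0% = DNA dye mix with DMSO and 100% = 100 µM mitoxantrone; hits displace the dye from DNA and so lower well fluorescence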
DNA CAG DR = inhibitors of DNA CAG/GTC TO-PRO-1 complex, dose response, counter-screen for rCAG RNA repeat binder project, biochemical, fluorescence, TO-PRO-1 dye | DNA CAG/GTC duplex TO-PRO-1 dye displacement fluorescence | IC50, µM | AID 686960, 2013 | hit rate 20% among 250 | shares compounds with rCAG RNA binder; in the data active means IC50 below about 10 µM
* hit, by the source's call.

Results for COc1ccc(/C=C2\SC(=S)N(CCC(=O)Nc3ccccc3C(=O)O)C2=O)cc1 ?
bovine MsrA act: -9; MsrA inh: 0; rCAG RNA binder: 8; PG9 binder: -2; sPLA2-III inh: -3

Results for O=C1CC(NC(=O)C(F)(F)F)=NN1c1ccccc1 ?
bovine MsrA act: -9; MsrA inh: 0; rCAG RNA binder: 6; PG9 binder: -3; sPLA2-III inh: -2

What do the screens show for `O=C(COC(=O)c1c2c(nc3ccccc13)/C(=C/c1ccco1)CC2)NC1CCCC1`?
bovine MsrA act: -4; MsrA inh: 2; rCAG RNA binder: 68*; PG9 binder: 1; sPLA2-III inh: -5; rCAG bind conf: 60*; DNA CAG counter: 34*

How did COCc1cc(C)nc(Nc2ccc(C)cc2C)c1C#N do in these assays?
bovine MsrA act: -2; MsrA inh: 1; rCAG RNA binder: -1; PG9 binder: -1; sPLA2-III inh: -3

Results for Cc1ccccc1C(=O)Nc1ccc2c(C#N)c3nc4ccccc4nc3n2c1 ?
bovine MsrA act: -7; MsrA inh: 1; rCAG RNA binder: 36*; PG9 binder: -7; sPLA2-III inh: -2; rCAG bind conf: 26; DNA CAG counter: 14*

What do the screens show for `CCOC(=O)c1ccc(N2C(=O)c3n[nH]c(-c4ccco4)c3C2c2cccc([N+](=O)[O-])c2)cc1` (stereo not given)?
bovine MsrA act: -3; MsrA inh: 2; rCAG RNA binder: 74*; PG9 binder: 1; sPLA2-III inh: 7; rCAG bind conf: 19; DNA CAG counter: 14*

What do the screens show for `Cc1cccc(OC(=O)Nc2ccc(C(=O)O)c(O)c2)c1`?
bovine MsrA act: -8; MsrA inh: 0; rCAG RNA binder: 2; PG9 binder: 0; sPLA2-III inh: 3

Results for O=C(NCc1ccc(C(=O)N2CCCC2)cc1)c1cccc(Br)c1 ?
rCAG RNA binder: 2; sPLA2-III inh: -1

Results for CCC(C)Nc1nc(C)nc2c1nnn2Cc1ccccc1 (stereo not given) ?
rCAG RNA binder: -1; sPLA2-III inh: 0

How did Cc1oc2c(cc(NS(=O)(=O)c3ccc4c5c(cccc35)C(=O)N4)c3ccccc32)c1C(=O)OC(C)C do in these assays?
bovine MsrA act: 2; MsrA inh: 1; rCAG RNA binder: 37*; PG9 binder: 2; sPLA2-III inh: -37; rCAG bind conf: 38*; DNA CAG counter: 17*

Results for O=C(Nc1ccccc1C(=O)O)c1cc(S(=O)(=O)Nc2ccccc2)ccc1Cl ?
bovine MsrA act: -4; MsrA inh: 1; rCAG RNA binder: 46*; PG9 binder: -2; sPLA2-III inh: -15; rCAG bind conf: 35*; DNA CAG counter: 7.3*

Results for Cc1cc2cc(C#N)c(SCC(=O)Nc3nonc3C)nc2cc1C ?
bovine MsrA act: -12; MsrA inh: 1; rCAG RNA binder: 4; PG9 binder: -1; sPLA2-III inh: 7

What do the screens show for `COc1cc(/C=C(\C(=O)O)c2ccc(S(=O)(=O)N3CCCC3)s2)ccc1OCCC(C)C`?
bovine MsrA act: -4; MsrA inh: 3; rCAG RNA binder: 72*; PG9 binder: 1; sPLA2-III inh: -48; rCAG bind conf: 57*; DNA CAG counter: 20*

How did COc1ccc(C(=O)O)cc1NC(=S)NC(=O)c1ccc(-c2ccc(Cl)cc2)o1 do in these assays?
bovine MsrA act: -3; MsrA inh: 1; rCAG RNA binder: 40*; PG9 binder: 0; sPLA2-III inh: 0; rCAG bind conf: 72*; DNA CAG counter: 32*; DNA CAG DR: 7.7*

What do the screens show for `CCC(Sc1nc(-c2ccccc2)c(C#N)c(=O)[nH]1)C(=O)Nc1nnc(C)s1` (stereo not given)?
bovine MsrA act: -10; MsrA inh: 2; rCAG RNA binder: 44*; PG9 binder: 4; sPLA2-III inh: -22; rCAG bind conf: 43*; DNA CAG counter: 12*

Results for CCOC(=O)c1c(C)oc2c1cc(NS(=O)(=O)c1ccc(C(=O)O)cc1)c1ccccc12 ?
bovine MsrA act: -2; MsrA inh: 0; rCAG RNA binder: 67*; PG9 binder: -3; sPLA2-III inh: -21; rCAG bind conf: 55*; DNA CAG counter: 20*

Results for CC(C)=CCc1c(O)cc2oc3c(CC=C(C)C)c(O)c(O)c(CC=C(C)C)c3c(=O)c2c1O ?
bovine MsrA act: -7; MsrA inh: 1; rCAG RNA binder: 72*; PG9 binder: 1; sPLA2-III inh: 8; rCAG bind conf: 67*; DNA CAG counter: 47*

What do the screens show for `Cc1c(OCc2nn[nH]n2)ccc2c(-c3ccccc3)cc(=O)oc12`?
bovine MsrA act: -2; MsrA inh: 2; rCAG RNA binder: 24; PG9 binder: 1; sPLA2-III inh: -20

Results for Cc1cc(C)c2nc(-c3ccccn3)cc(C(=O)Nn3cnnc3)c2c1 ?
bovine MsrA act: -3; MsrA inh: 0; rCAG RNA binder: 18; PG9 binder: 0; sPLA2-III inh: -8

How did C=CCn1c(SCC(=O)C(C)(C)C)nnc1-c1ccc(Cl)cc1 do in these assays?
rCAG RNA binder: -3; sPLA2-III inh: -17

Results for Cc1cc(C)nc(OC(C(=O)O)C(OCCc2ccccc2)(c2ccc(F)cc2)c2ccc(F)cc2)n1 (stereo not given) ?
bovine MsrA act: -2; MsrA inh: 1; rCAG RNA binder: 36*; PG9 binder: 0; sPLA2-III inh: -21; rCAG bind conf: 49*; DNA CAG counter: 11*

How did CCCOc1ccc(N2C(=O)CC(S/C(N)=N/N=C(\C)c3cccs3)C2=O)cc1 (stereo not given) do in these assays?
bovine MsrA act: -9; MsrA inh: 0; rCAG RNA binder: 66*; PG9 binder: -1; sPLA2-III inh: -67; rCAG bind conf: 70*; DNA CAG counter: 26*; DNA CAG DR: >30

How did C#CCN(C[C@H]1[C@H](OC(=O)Nc2c(C)noc2C)[C@H](OC(=O)Nc2c(C)noc2C)C[C@@H](C(=O)OC)[C@H]1C(=O)OC)S(=O)(=O)c1ccc(C)cc1 do in these assays?
bovine MsrA act: -4; MsrA inh: 2; rCAG RNA binder: 5; PG9 binder: 0; sPLA2-III inh: 1

What do the screens show for `Cc1ccc(NC(=O)[C@@H]2CC(=O)O[C@@H]2c2ccccc2)cc1C`?
rCAG RNA binder: 0; sPLA2-III inh: 0

How did Cc1cccc(-n2c(O)c(C=Nc3ccccc3-c3n[nH]c(=S)[nH]c3=O)c3ccccc3c2=O)n1 do in these assays?
bovine MsrA act: 3; MsrA inh: 2; rCAG RNA binder: 46*; PG9 binder: 2; sPLA2-III inh: 8; rCAG bind conf: 44*; DNA CAG counter: 13*
